# Screen size: about 150,000 compounds; about 180 (0.12%) were called active. Inconclusive results (about 6%) are left out. The list comes from a sample in which actives are over-represented; it also holds similar structures and randomly drawn compounds. Values without a mark were called inactive. The call rests on the fitted dose curve; in most records, active means well fitted cell-killing curve with a large enough effect; inconclusive means small, poorly fitted or top-dose-only effect, or effect the other way; inactive means flat fitted curve, though single readings scatter.
# Test: GF-AFC viability counterscreen for inhibitors of alpha-synuclein gene (SNCA) expression; further: nearly all actives have a fitted effect of over 30% in size
# Conditions: HEK-293-SNCA-luc viability, GF-AFC fluorescence, 24 h; series mostly up to 57.1 µM; activity change, negative = cytotoxicity: at the top concentration
# Text: Assay Submitter (PI): Daniel R. Scoles Ph.D.
# Department of Neurology, University of Utah, Salt Lake City, Utah
# Accumulation of alpha-synuclein is a main underlying pathological feature of Parkinson's disease (PD) and alpha-synucleinopathies, for which lowering expression of the alpha-synuclein gene (SNCA) is a potential therapeutic avenue. Using a cell-based luciferase reporter of SNCA expression we performed a quantitative high throughput screen (qHTS) of 155,885 compounds in dose response. The screening assay was generated using genome editing to insert the luciferase gene downstream and in frame of the SNCA gene in HEK-293 cells (1). A viability counterscreen using GF-AFC was used to eliminate cytotoxic and false positive compounds. After in silico analysis (clustering, removal of frequent hitter nuisance chemotypes), inhibitor compounds from the primary screen were selected for follow up and re-tested at 11-doses in the SNCA-luc cells (luciferase and GF-AFC confirmation), and in CMV-luc expressing cell line to flag general transcriptional repressors.
# Described herein are the results of the GF-AFC viability counterscreen for SNCA inhibitors; inactivity (no decrease in fluorescence signal, not cytotoxic) is the desired output for this assay.
# 1. Dansithong, W., Paul, S., Scoles, D. R., Pulst, S. M., and Huynh, D. P. (2015) Generation of SNCA Cell Models Using Zinc Finger Nuclease (ZFN) Technology for Efficient High-Throughput Drug Screening. PLoS ONE 10, e0136930.
# SEQUENCE No. (e.g., 1, 2, 3, etc.); […] (e.g., Cells, Incubation, Reagent, etc.); VALUE; DESCRIPTION
# 1; Cells; 4 uL; Dispense 1500 HEK-293-SNCA-luc cells/well into Greiner 1536-well white / solid bottom tissue culture treated plate. The plate was covered with metal lids with gas-exchange holes.
# 2; Incubate; 24 hours; Incubate at 37C, 5% CO2, 95% RH.
# 3; Compounds; 23 nL; Compounds and controls were transferred via a Kalypsys Pin Tool (Wako USA) equipped with a 1536-slotted pin array. The plate was covered with metal lids with gas-exchange holes.
# 4; Incubate; 24 hours; Incubate at 37C, 5% CO2, 95% RH.
# 5; Dispense; 1 uL; Dispense Gly-Phe-7-amino-4-trifluoromethylcoumarin (GF-AFC, prepared at 125 uM in PBS) was added. The plate was covered with metal lids with gas-exchange holes.
# 6; Incubate; 30 min; Incubate at 37C, 5% CO2.
# 7; Detector; Fluorescence; Measure fluorescence with ViewLux microplate reader (PerkinElmer) equipped with 405/10 excitation and 540/25 emission filters.
# 8; Dispense; 3 uL; Dispense ONE-Glo ([…]) lucifase detection reagent was added to each well. Plates were covered with metal lids with gas-exchange holes.
# 9; Incubate; 15 min; Incubate at room temperature.
# 10; Detector; Luminescence; Measure luminescence with ViewLux microplate reader (PerkinElmer) equipped with clear filters.
# NOTES (numbers refer to sequence above)
# 1; HEK-293-SNCA-luc were cultured and suspended in phenol-red free DMEM (4.5 g/L glucose, 25 mM HEPES, cat #21063 (Thermo)).
# 3; Compounds were added to the assay plate in an 11-point intra plate dose response, 1:3 titration in DMSO with a final concentration range of […]. Vehicle-only plates, with DMSO being pin-transferred to every well, were inserted at the beginning of screening runs to confirm expected assay performance. Activity was normalized to wells containing medium only (-100% activity, full inhibition) and SNCA-luc cells treated with DMSO vehicle control (0% activity), contained on the same plate as test samples.
# 10; Signals were analyzed, and dose-response curves were fit using the Hill equation. Compounds in curve classes -1.1, -1.2, -2.1, -2.2 in the SNCA-luc assay were considered active. Compounds were eliminated from further consideration if also active (curve class -1.1, -1.2, -1.3, -1.4, -2.1, -2.2, -2.3, -2.4) in the GF-AFC cytotoxicity assay.
# Potency means the concentration at half of the fitted maximal effect.
SMILES,"activity change, negative = cytotoxicity",Potency
Cc1ccc(C(=O)N2CCCC(c3nc(C4CCOCC4)no3)C2)cn1 (configuration not stated),5.29%,–
Cc1ccc(-c2noc([C@@H]3Cc4nc[nH]c4CN3Cc3cccc(C#N)c3)n2)cc1,-20.9% [at 87.6 µM],–
COc1ccc(S(=O)(=O)N2CCC3(CCC(=O)N(CC4CC4)CC3)CC2)cc1,3.17%,–
COC(=O)[C@@H]1Cc2c([nH]c3ccccc23)[C@H]2C[C@@H](NCCN3CCOCC3)C[C@@H](c3ccccc3)N21,-7.47%,–
CCCCS(=O)(=O)c1oc(-c2cccs2)nc1S(=O)(=O)c1ccccc1,–,12.6 µM (active)
O[C@@H]1C[C@@H](c2nc(-c3ccc4c(c3)OCO4)no2)N(Cc2ccc(-c3ccccn3)cc2)C1,3.7%,–
COc1ccccc1CN1C(=O)COC[C@@H]1[C@H](O)c1ccc(NC(=O)c2ccc(C#N)cc2)cc1,-0.083%,–
COc1ccc(N2CCN(c3nc(C(=O)NC4CCCCCC4)cs3)CC2)cc1,-19.7%,–
O=C(NC1CCN(c2nc3ncccc3o2)CC1)c1ccc(Cl)nc1,-25.4%,–
CN(Cc1ccsc1)C(=O)C1CCCN(C2CCN(C(=O)C3CC3)CC2)C1 (configuration not stated),3.93%,–
CC1=C[C@@H](CNS(C)(=O)=O)[C@H](C(C)C)C[C@H]1Cc1nnc(-c2ccncc2)o1,-8.43% [at 87.6 µM],–
CCc1ccccc1NC(=O)N1CCCC(Cn2c(C)nc3cccnc32)C1 (configuration not stated),0.623%,–
O=c1cc(-c2ccccn2)oc2c(-c3ccccc3F)nccc12,-4.35% [at 87.6 µM],–
O=C(NC[C@H]1OC[C@@H](NCc2ccccn2)[C@@H]1O)C1CCCC1,-11.2% [at 87.6 µM],–
O=C(Nc1ccc(Cl)cc1)NC1CCN(C(=O)c2ccc(-c3cncnc3)cc2)CC1,0.645% [at 12.5 µM],–
O=C(c1ccc(C(F)(F)F)cc1)N1CCCC(C(=O)N2CCC(c3nc4ccncc4[nH]3)C2)C1 (configuration not stated),-6.6%,–
CCCN(Cc1nccn1C)C(=O)c1ccccc1C1CCNC1 (configuration not stated),0.415%,–
Cc1cccnc1CN1CCN(C(=O)Cn2nnnc2CN2CCCC2)CC1,-3.36%,–
CCOC(=O)C1CCN(C(=O)C2CCc3nnc(CN[S+](C)(=O)[O-])n32)CC1 (configuration not stated),-2.85%,–

SMILES,"activity change, negative = cytotoxicity",Potency
O=C(C[C@@H]1CCNC[C@@H]1Cc1cc(CC2CCCCC2)on1)NC1CCCCC1,8.24% [at 87.6 µM],–
CCOC(=O)C1CCCN(C(=O)c2c(C)oc3c2CN(Cc2ccc(C)cc2)CC3)C1 (configuration not stated),1.84%,–
O=C(c1ccoc1)N1CCC(N2C(=O)[C@H]3CN(Cc4ccccc4)C[C@H]3C2=O)CC1,14.6%,–
COc1ccc(S(=O)(=O)N2C[C@@H]3C[C@H](C2)c2c(NC(=O)C4CCCCC4)ccc(=O)n2C3)cc1,-4.88%,–
CCOc1ccc(NC(=O)CN(Cc2ccccc2)S(=O)(=O)c2ccc(Cl)cc2)cc1,4.16%,–
CC1=C[C@@H](CNC(C)C)[C@H](C(C)C)C[C@H]1Cc1nnc(-c2ccncc2)o1,-22.8% [at 87.6 µM],–
O=C(C1CCCC1)N1CCc2nc(C3CC3)nc(-c3ccc(O)cc3)c2C1,-12.3%,–
Cc1c(C(F)(F)F)nc(-c2ccc(CN3CCNCC3)cc2)[nH]c1=O,-0.179%,–
COC(=O)[C@@H]1Cc2c([nH]c3ccccc23)[C@H]2C[C@H](NCCNC(C)=O)C[C@@H](c3ccc(C)cc3)N21,-6.82%,–
COc1ccccc1-c1nc(C(=O)NCc2cccs2)n2ccncc12,28.7%,–
CCOc1ccc(N(Cc2ccccc2)C(=O)c2nc(SCC)ncc2Cl)cc1,-2.22%,–
CC1=C[C@@H](CNC2CC2)[C@H](C(C)C)C[C@H]1Cc1nnc(-c2ccc(C)cc2)o1,–,35.5 µM (active)
COc1ccc(-c2cc(-c3cnc4[nH]ccc4c3)cn3cncc23)cn1,-7.15% [at 87.6 µM],–
O=C(NCc1ccc(F)cc1)C1CCCN(c2ccnc3ccnn23)C1 (configuration not stated),-16.2% [at 87.6 µM],–
O=C(NCc1ccnc2[nH]ccc12)c1ccccn1,2.85% [at 87.6 µM],–
CCCS(=O)(=O)c1ncc(Cl)c(C(=O)Nc2scc(-c3ccccc3)c2C(=O)OCC)n1,-14.4%,–
O=C(NCC1CC1)c1coc(COc2ccc3c(c2)C(c2cccc(F)c2)N(C(=O)C2CC2)CC3)n1 (configuration not stated),-14.2%,–
Cc1nc(N2CCCCC2)ncc1C(=O)N1CCC2(CCCNC2=O)C1 (configuration not stated),23.5%,–
FC(F)(F)c1ccc(CN2CCCC3(CC(c4ccccc4)=NO3)C2)cc1 (configuration not stated),-1.62%,–

SMILES,"activity change, negative = cytotoxicity",Potency
Cc1cccc(-c2nc3ccc(C(=O)N4C(C)CCCC4C)cc3o2)n1 (configuration not stated),4.64% [at 87.6 µM],–
O=C(CCc1ccnc(N2CCCC2)c1)N1CCN(c2ccccc2)CC1,0.0928%,–
O=C(NCc1ccco1)[C@@H]1Cc2nc[nH]c2CN1CCCc1ccccc1,0.221% [at 87.6 µM],–
COCCC(=O)N1CCCCCCNC(=O)[C@@H]2CCCC[C@@H]21,-2.24%,–
Cc1ccnc(NC(=O)C2CC(=O)N(c3n[nH]c4cc(Br)ccc34)C2)c1 (configuration not stated),1.61%,–
O=C1NCCCCCN(S(=O)(=O)c2ccc3c(c2)CCC3)[C@H]2CCCC[C@@H]12,-24%,–
O=C(c1cccc(C(F)(F)F)c1)N1C[C@@H](CO)[C@H](c2ccccn2)C1,0.505%,–
O=C1Nc2ccccc2CC12CCCN2Cc1ccccc1 (configuration not stated),-8.5% [at 87.6 µM],–
CCc1cccc(NC(=O)N2[C@@H]3CC[C@H]2CC(NC(=O)c2ccc(F)cc2)C3)c1 (some centres not stated),-25.3%,–
O=C(C1CC=CC1)N1CCC2(CC1)NCCc1c2[nH]c2ccccc12,-15.1% [at 12.5 µM],–
O[C@H]1[C@H](NCc2ccco2)[C@H]2CO[C@H](O2)[C@@H]1N1CCC(Cc2ccccc2)CC1,4.17% [at 87.6 µM],–
O=C(c1cccc(O)c1)N1CCNc2cnc(Nc3cccc(F)c3)nc2C1,-14.6% [at 87.6 µM],–
COc1ccc(NC(=O)N[C@H]2[C@H](O)[C@@H](N3CCN(c4ccccc4)CC3)[C@@H]3OC[C@H]2O3)cc1,-6.88%,–
CN(C(=O)CN1C(=O)NC2(CCOCC2)C1=O)c1ccccc1,0.394%,–
COC(=O)N1CCC(C(=O)N2CCC3(CC2)CC(=O)Nc2ccccc2O3)CC1,-2.76%,–
CCOc1ccc(N(Cc2ccccc2)C(=O)c2nc(S(C)(=O)=O)ncc2Cl)cc1,–,5.62 µM (active)
CN(C)Cc1cccc(-c2cc(-c3ccncc3)c3cncn3c2)c1,0.379% [at 87.6 µM],–
Cc1cccc(CN2CCCN(Cc3ccncc3)C(c3ccccc3)CC(=O)NCC2)c1 (configuration not stated),-16.1%,–
COc1nc2nc(CC3CC3)n(C)c2cc1-c1cccc(NC(C)=O)c1,-14.5% [at 87.6 µM],–

# Source: PubChem BioAssay AID1671193 (National Center for Advancing Translational Sciences (NCATS), 2021)
